Bioassay records from PubChem BioAssay.
D2 PAM-1: positive allosteric modulators of human D2 dopamine receptor; P14416; HEK293 T-REx D2, calcium flux, EC20 dopamine potentiation; potentiation, % at 10 µM; actives 0.34% (n = 340,000); AID 485347;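 active = potentiation over 3 SD above the plate norm, cut at about 30% in these data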; note: 0% is about no effect
Target sequence (P14416 whole entry, looked up): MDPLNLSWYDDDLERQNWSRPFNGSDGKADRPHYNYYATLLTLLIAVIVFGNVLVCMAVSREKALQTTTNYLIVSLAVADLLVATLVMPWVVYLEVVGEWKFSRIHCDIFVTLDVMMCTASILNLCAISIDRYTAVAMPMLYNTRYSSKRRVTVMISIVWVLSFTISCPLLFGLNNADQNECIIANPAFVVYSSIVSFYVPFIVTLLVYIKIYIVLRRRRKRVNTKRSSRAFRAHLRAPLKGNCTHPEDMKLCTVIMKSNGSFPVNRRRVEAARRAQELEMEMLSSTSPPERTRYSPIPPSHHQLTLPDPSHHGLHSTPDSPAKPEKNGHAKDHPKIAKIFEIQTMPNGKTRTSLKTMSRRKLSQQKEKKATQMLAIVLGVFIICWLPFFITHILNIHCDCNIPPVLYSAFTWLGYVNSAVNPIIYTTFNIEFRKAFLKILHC
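Cells plated with tetracycline inducer and held overnight at 30 C; calcium dye loaded 30–90 min at room temperature; baseline taken, compound added and read 180 s; EC20 dopamine then added and read 180 s.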
D2 PAM-2: potentiates the human D2 dopamine receptor allosterically | potentiation, % (test concentration not listed) | actives 0.23% (n = 360,000) | P14416 | DiscoveRx D2 beta-arrestin cells, luminescence, 90 min; 100% = 57 uM dopamine signal | AID 624464; in the data active = potentiation above about 50%; inconclusive = mostly about 30% to 49%
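D2 cells co-treated with compound plus 50 nM dopamine (EC20) for 90 min at 37 deg C to detect potentiation. Beta-arrestin recruitment was read as enzyme-fragment luminescence after 1 h at ambient temperature. Full response was set by 57 uM dopamine.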
D2 ag-1: activates the human D2 dopamine receptor; P14416; DiscoveRx PathHunter D2 beta-arrestin, luminescence, 90 min; 100% = 57 uM dopamine signal; activation, % (test concentration not listed); actives 0.084% (n = 360,000); in the data active = activation above about 40%; inconclusive = between about 15% and that limit
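Agonist mode: compounds alone added to overnight-plated D2 PathHunter cells for 90 min at 37 C, with 57 uM final dopamine (EC100) defining full response. Beta-arrestin recruitment detected by chemiluminescent reagent, read after 1 h at ambient temperature.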
D2 antagonist: antagonizes the human D2 dopamine receptor | P14416 | HEK293 TREx D2 cells, calcium flux, dopamine EC80 | inhibition, % at 10 µM | actives 2% (n = 340,000) | AID 485344; in the data active = inhibition above about 30%; inactive = below that, where a call was filed; note: 0% is about no effect
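In this primary screen, negative modulation is detected by tracking calcium flux after an EC80 dopamine challenge in inducible HEK293 T-REx D2 cells preexposed to test compound for 180 s.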
D2 ag-2: D2 dopamine receptor (human) agonism | activation, % at 2 µM | HEK293 T-REx D2 cells, calcium flux agonist mode | actives 0.53% (n = 340,000);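 active = activation over 3 SD above normal in the single-dose calcium agonist read, cut at about 30% in these data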; note: 0% is about no effect
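In this primary screen, compounds producing a positive calcium signal within 180 s of addition to tetracycline-induced, force-coupled HEK293 Trex D2 cells are flagged; cells are dye-loaded with a no-wash calcium kit beforehand.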
* = called active by the depositor; u = inconclusive; x = no result shown; ! = repeats disagree. A selection: hits, their analogues and other compounds. The true share with any hit is near 2.4%.

SMILES | D2 PAM-1 | D2 PAM-2 | D2 ag-1 | D2 antagonist | D2 ag-2
C/C(Cn1nnc([N+](=O)[O-])n1)=N\NC(=O)c1ccccc1O | -4 | 5 | u | -1 | 0
COc1ccc(-c2cn3nc(N4CCCC(C(=O)NCc5ccccc5Cl)C4)sc3n2)cc1 (configuration not stated) | -5 | x | x | x | 0
Cc1ccc2nc(Nc3ccccc3)c(C=O)c(=O)n2c1 | 37* | 20 | 6 | -1 | 0
CCOC(=O)c1c(C(=O)OCC)c(C)n(CCc2ccc(OC)c(OC)c2)c1C | 0 | 28 | 2 | 33* | -3
CC1=CC2=NC(=O)CC(C)(C(=O)N(CC(=O)NC(C)(C)C)C3CCCC3)N2C=C1 (configuration not stated) | 4 | 3 | 0 | -2 | -1
CS(=O)(=O)c1ccc2nc(NC(=O)c3cc([N+](=O)[O-])cc([N+](=O)[O-])c3)sc2c1 | 1 | 99* | u | 7 | 1
COc1ccccc1C(=O)O/N=C(/c1ccncc1)c1ccc([N+](=O)[O-])cc1 | 4 | 100* | u | -8 | 1
N/C(Cc1ccc([N+](=O)[O-])cc1)=N\OC(=O)c1ccc(Br)cc1 | -10 | 171* | u | 12 | -1
NC(=O)c1cccc([N+](=O)[O-])c1 | 10 | -6 | 4 | -11 | 0
COc1ccc(CCNC(=O)CSc2nc3[nH]c(=O)cc(O)c3s2)cc1 | -10 | -7 | -1 | 44* | 0
COc1ccc(C(=O)Nc2cc(C(F)(F)F)ccc2-n2cnc3ccccc32)cc1 | 13 | -5 | 2 | -3 | 0
COc1cc(/C=C/C(=O)Nc2ccc3nc4n(c(=O)c3c2)CCCC4)cc(OC)c1OC | 14 | -1 | 7 | 9 | -1
O=C(NC1CCCC1)c1ccc2c(c1)N(Cc1ccccc1)CCS2 | -4 | 3 | 2 | -6 | 0
Cc1ccc(N2C(=O)CSC23C(=O)N(CC(=O)NC2CCCCC2)c2ccccc23)cc1C (configuration not stated) | -7 | x | x | x | -1
COc1cccc(-c2cc(=O)c3cc(NC(C)=O)ccc3[nH]2)c1 | 0 | -19 | -1 | 34* | 1
CCCc1cc(C(=O)Nc2c(C)nn(Cc3ccc(Cl)c(Cl)c3)c2C)no1 | 1 | x | x | x | 0
Cc1ccc(Cl)cc1N1CCN(C(=O)c2noc3c2CCCC3)CC1 | 4 | x | x | x | 0
O=C(C1CCCO1)N1CCN(C(=S)Nc2ccc(F)cc2)CC1 (configuration not stated) | 1 | -4 | 2 | 41* | 1
Cc1ccccc1C(=O)NCc1nnc(SCC(=O)N2CCN(c3ccccc3)CC2)n1C | 0 | -6 | -6 | 39* | -1
COc1ccccc1NC(=O)Cn1c(=O)n(CCC(=O)NCC2CCCO2)c(=O)c2cc(OC)c(OC)cc21 (configuration not stated) | 14 | x | x | x | -1
CC(C)(C)c1ccc(-c2cn(-c3ccc(Br)cc3)c3[n+]2CCCS3)cc1 | -13 | -10 | -1 | 42* | 1
O=C(c1ccccc1)N1CCN(CC(O)COc2cccc3ccccc23)CC1 (configuration not stated) | -1 | -26 | 3 | 6 | 2
Cc1cccc(NC(=S)NC2CC3CCC(C2)N3Cc2ccco2)c1C (configuration not stated) | -19 | -22 | -1 | 36* | 1
Cc1ccc(/C=C/C(=O)N2CC(=O)Nc3ccccc32)o1 | 33* | -3 | -1 | -9 | -1
COc1ccc(Br)cc1C1Nc2ccccc2C(=O)N1NC(=O)c1ccncc1 (configuration not stated) | 30* | -36 | -1 | 2 | 0
SMILES | D2 PAM-1 | D2 PAM-2 | D2 ag-1 | D2 antagonist | D2 ag-2
Cc1ccc(S(N)(=O)=O)c(C)c1N1CCCC1=O | 30* | -4 | -7 | -5 | 0
c1ccc(-c2ccccc2OCCCN2CCOCC2)cc1 | 13 | -15 | -1 | 10 | 0
CCCS(=O)(=O)NC(=O)C1(C)CCCN(C(=O)COc2ccc(Cl)cc2Cl)C1 (configuration not stated) | x | -22 | -7 | x | x
O=C(Cn1c(=O)oc2cc(S(=O)(=O)NCc3ccccc3)ccc21)NCc1ccc(F)cc1 | 8 | x | x | x | -1
CC(C)c1nnc(NC(=O)CCC(=O)Nc2ccc3cn[nH]c3c2)s1 | -8 | -17 | -3 | 61* | 0
CC1(C)CC(=O)C(=Cc2cn(CCC#N)nc2-c2ccc(Cl)cc2)C(=O)C1 | 5 | -1 | 0 | 7 | 3
CC1(C)C(c2ccccc2)=[N+]([O-])C2(CCCCC2=O)N1O (configuration not stated) | 4 | 21 | 6 | 33* | -1
C=CCOc1ccc(/C=C/C(=O)OCC(=O)NC2CCCCCCC2)cc1 | -16 | -6 | -3 | 43* | 1
COc1ccc(SCCC(=O)NCc2ccncc2)cc1 | -14 | 1 | 1 | 32* | 0
CCN(CC)S(=O)(=O)c1ccc2c(c1)N(CC(=O)Nc1ccccc1F)C(=O)C1CCCN21 (configuration not stated) | 1 | x | x | x | 0
COc1ccc2c(c1OC)C(=O)N1c3ccccc3C(=O)N(c3ccc(F)cc3)C21 (configuration not stated) | x | 0 | -2 | 41* | 0
COc1ccc(CN2CCC(N(CCc3ccccc3)Cc3ccccc3)CC2)c(OC)c1 | -32 | -17 | -1 | 35* | -1
COc1ccc(/C=C/C(=O)c2ccc(C(=O)/C=C/c3ccc(OC)c(OC)c3)cc2)cc1OC | 1 | -2 | 6 | 34* | 3
CCOC(=O)C1C(=O)C=C(/C=C/c2ccc(N(C)C)cc2)CC1c1ccccc1 (configuration not stated) | -10 | 4 | 1 | 33* | 52*
CCN(CC)C(=O)C1=C(C)N(Cc2ccc(OC)cc2)C(=O)C(CC(=O)NCCCN(C)C)C1 (configuration not stated) | x | x | 3 | x | x
c1cc2c(cc1C1=Nn3c(nnc3C3CCCCC3)SC1)OCO2 | 13 | -14 | 1 | 33* | -2
Cc1ccc(Nc2nc3ccccc3s2)cc1 | -1 | -13 | 1 | -17 | 0
Cc1cc(C)cc(NC(=O)Nc2ccc(-n3ccc(C(F)(F)F)n3)cc2)c1 | -13 | -7 | 5 | 11 | 2
CSc1ccccc1NC(=O)c1cnc2scc(C)n2c1=O | 36* | -1 | 1 | -5 | -1
CCC(C)NC(=O)Cn1c(=O)n(CC2CCC(C(=O)NC)CC2)c(=O)c2sccc21 (configuration not stated) | x | x | x | x | 0
CCn1c(CC(=O)Nc2ccccc2Cl)nnc1SCC(=O)NC1CCCC1 | -2 | -8 | -5 | 34* | 0
C/C(=N\NC(=O)c1ccccc1F)c1ccc(C#N)cc1 | 5 | -4 | 0 | 36* | 2
CCCOc1cccc(C2c3c(oc4ccccc4c3=O)C(=O)N2c2nncs2)c1 (configuration not stated) | -6 | x | x | x | 0
